The results in this text go back to PubChem BioAssay (NCI).

Experiment [1] can be described thus: NCI Yeast Anticancer Drug Screen. Data for the rad50 strain (AID 155).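 Further: 0% = growth of vehicle-only cultures of the same strain.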 As to conditions: S. cerevisiae rad50 strain growth inhibition; at 50.0 µM; hits give high values. The essentials:
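Growth of the mutant yeast was measured after compound exposure and referenced to vehicle-treated cultures.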

The nature of experiment [2]: NCI Yeast Anticancer Drug Screen. Data for the mec2-1 strain (AID 157). As to conditions: S. cerevisiae mec2-1 strain, at 50.0 µM, hits give high values. The essentials: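 Test agents were screened against the mec2-1 yeast strain, with defined DNA repair or cell cycle alteration. Growth was scored as inhibition against vehicle-only controls.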
Experiment [3] is described as follows: NCI Yeast Anticancer Drug Screen. Data for the sgs1 mgt1 strain (AID 161).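 Further: 0% = growth of cultures given vehicle only.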 As to conditions: S. cerevisiae sgs1 mgt1 strain, at 50.0 µM, hits give high values. The essentials:
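Mutant yeast exposed to compound; growth scored against vehicle-only wells.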

Experiment [4] can be described thus: NCI Yeast Anticancer Drug Screen. Data for the cln2 rad14 strain (AID 165).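 Further: 0% = growth equal to vehicle treated cultures.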 As to conditions: S. cerevisiae cln2 rad14 strain, at 50.0 µM, hits give high values. Summed up:
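Growth of compound-exposed yeast (cln2 rad14 genotype) measured and expressed as inhibition relative to vehicle.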

A short description of experiment [5]: NCI Yeast Anticancer Drug Screen. Data for the bub3 strain (AID 167). The following applies: S. cerevisiae bub3 mutant strain, at 50.0 µM, hits give high values. Summed up: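 Whole-cell yeast assay. The mutant strain was incubated with compounds, and growth inhibition was determined by comparison with vehicle-treated cells.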
Experiment [6] in a line: NCI Yeast Anticancer Drug Screen. Data for the mlh1 rad18 strain (AID 175). The following applies: S. cerevisiae mlh1 rad18 strain growth inhibition; at 50.0 µM; hits give high values. Summed up:
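In this whole-cell yeast screen, a strain with altered DNA damage repair is challenged with compound, and its growth is measured against matched vehicle-treated controls.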

This is part of a sample that, as a whole, favours compounds with a hit. Of some 79,000 tested, about 15% had one in any assay. A number with no mark means an inactive call. Activity calls are given as the source filed them. No stated cut-off is given here; in the data, active means growth inhibition above about 70%; inactive means the rest.

Consider `COc1ccc2c(c1)CCCN2S(=O)(=O)c1ccccc1[N+](=O)[O-]`, for which the growth inhibition in experiment [1] is -25.7%; in experiment [2], -3.9%; in experiment [3], -17.9%; in experiment [4], -7.65%; in experiment [5], 39.2%; in experiment [6], 1.85%.
`O=P(O)(O)c1ccccc1Br`: the growth inhibition was -13.1% in experiment [1]; -17.2% in experiment [2]; 4.85% in experiment [3]; -15.8% in experiment [4]; 2.3% in experiment [5]; 3.2% in experiment [6].
Take `COCc1nc2c(=O)[nH]c(N)nc2[nH]c1=O`: the growth inhibition in experiment [1] is 2.55%; in experiment [2], -3.55%; in experiment [3], -4.8%; in experiment [4] it was -0.25%; in experiment [5], 1.7%; in experiment [6], 1.1%.
For `CO/N=C\c1cc[n+](C)cc1`, the growth inhibition in experiment [1] is 11.7%; in experiment [2], 24.6%; in experiment [3], 18.9%; in experiment [4] it was 30.7%; in experiment [5], 55%; in experiment [6], 19.2%.
Take `COCCc1c2ccccc2cc2ccccc12`: the growth inhibition in experiment [1] is 24.9%; in experiment [2], 3.2%; in experiment [3], 10.4%; in experiment [4], 7.65%; in experiment [5] it was -22.1%; in experiment [6], 17.8%.
Turning to `NC(=Nc1ccccc1)c1ccc(Cl)cc1`, the growth inhibition was 66.2% in experiment [1]; 96.5% (active) in experiment [2]; 45.4% in experiment [3]; 97.2% (active) in experiment [4]; 98.6% (active) in experiment [5]; 87.7% (active) in experiment [6].
On to `COC(=O)CCC1CCCC(CCC(=O)OC)C1=O` (stereo unspecified), for which the growth inhibition in experiment [1] is -4.9%; in experiment [2] it was 4.55%; in experiment [3] it was -17.6%; in experiment [4] it was -6.1%; in experiment [5] it was -1.1%; in experiment [6], -3.3%.
For `CCNC(=O)OCCN(CCOC(=O)NCC)CCc1cccc(OC)c1OC`, the growth inhibition is 6.1% in experiment [1]; 6.65% in experiment [2]; -7.3% in experiment [3]; 1.95% in experiment [4]; -3.5% in experiment [5]; 20.6% in experiment [6].
Take `Cc1ccc(S(=O)(=O)NC(=O)NCCCS(C)=O)cc1` (stereo unspecified): the growth inhibition is -3.5% in experiment [1]; -6.5% in experiment [2]; 6.8% in experiment [3]; -7.8% in experiment [4]; 2.9% in experiment [5]; 10.3% in experiment [6].
For `CC(C)[C@@H]1C=C(c2ccccc2)c2ccccc2C1C(C#N)(C#N)C(C)C` (stereo partly specified), the growth inhibition in experiment [1] was -30.2%; in experiment [2], -33.5%; in experiment [3] it was -10.3%; in experiment [4], -8.4%; in experiment [5], -12.9%; in experiment [6], -14.1%.
Turning to `O=[N+]([O-])c1ccc(NC(=S)Nc2ccc([N+](=O)[O-])cc2)cc1`, the growth inhibition in experiment [1] is 5.05%; in experiment [2] it was -17.6%; in experiment [3] it was -1.1%; in experiment [4], -25.8%; in experiment [5] it was 5.7%; in experiment [6] it was 2.75%.
Regarding `O=C1CS(=O)(=O)C2(CCCCC2)C(=O)N1`, the growth inhibition in experiment [1] is -15.1%; in experiment [2] it was -5.65%; in experiment [3], -12.2%; in experiment [4] it was -42.1%; in experiment [5] it was -3.2%; in experiment [6], -27.6%.
For `N=c1c2ccccc2nc2oc3ccc(Cl)cc3n12`, the growth inhibition in experiment [1] is -15.4%; in experiment [2] it was -32.5%; in experiment [3], -6.25%; in experiment [4], -0.45%; in experiment [5] it was 15.6%; in experiment [6], -8.55%.
Take `CCN(CCNc1cc(OC)cc2cccnc12)c1ccccc1`: the growth inhibition is 59.9% in experiment [1]; 20.7% in experiment [2]; 48.4% in experiment [3]; 23.2% in experiment [4]; 47% in experiment [5]; 68.2% in experiment [6].
Regarding `CCOC1OC(C(O)CO)C(O)C(O)C1O` (stereo unspecified), the growth inhibition is 4.6% in experiment [1]; -8.7% in experiment [2]; -1.9% in experiment [3]; -56.4% in experiment [4]; -7.9% in experiment [5]; -0.6% in experiment [6].
With `Cc1ccc(S(=O)(=O)NC2CC3(C)CCC2C3(C)C)cc1` (stereo unspecified), the growth inhibition in experiment [1] was -0.6%; in experiment [2], -20.4%; in experiment [3], -5.55%; in experiment [4] it was -46.1%; in experiment [5], 14.8%; in experiment [6], -4.45%.
As to `CC(=O)OC1CCC2(C)C(C1)CC(OC(C)=O)C1C2CC(OC(C)=O)C2(C)C(C(C)CC=C(c3ccccc3)c3ccccc3)CCC12` (stereo unspecified), the growth inhibition is 0.1% in experiment [1]; 11.6% in experiment [2]; -4.1% in experiment [3]; -13.7% in experiment [4]; -39.9% in experiment [5]; 8.45% in experiment [6].
On to `CCCCCCCC/C=C/CCCCCCCC(=O)O`, for which the growth inhibition is -25% in experiment [1]; -37.2% in experiment [2]; -20.6% in experiment [3]; -16.8% in experiment [4]; -16.2% in experiment [5]; -50.9% in experiment [6].
Take `O=C(c1ccc(F)cc1)c1ccc2ccccc2c1`: the growth inhibition in experiment [1] is 8.75%; in experiment [2] it was -1.3%; in experiment [3], -3.35%; in experiment [4], 10.7%; in experiment [5], 2%; in experiment [6], 5%.
For the molecule `Fc1ccccc1-c1nnc(-c2ccc3ccccc3c2)o1`, the growth inhibition in experiment [1] was 33.1%; in experiment [2], 14.8%; in experiment [3], 32.4%; in experiment [4], 23.9%; in experiment [5], 40.5%; in experiment [6], 14.7%.
For `NC(=NCc1ccncc1)N/N=C\c1ccnc2ccccc12`, the growth inhibition was 4.15% in experiment [1]; 10.9% in experiment [2]; 7.75% in experiment [3]; -13.7% in experiment [4]; -9.5% in experiment [5]; 7.75% in experiment [6].
